Experimental data taken from PubChem BioAssay (NCI).
About 83,000 compounds went through this panel and 20% of them were active in at least one assay; those are over-represented in the sample as a whole.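 Results are percent growth after 48 hours of single-concentration exposure. 100 means growth as in untreated cells, lower positive values show inhibition; negative values down to -100 show cell death.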 Unmarked numbers belong to inactive results. The source made the active and inactive calls. Rule for the calls: active = growth percent below 10; inactive = the rest.

Tests used:
Test in all cases: NCI-60 one-dose screen, 48 h (100 = growth as untreated, 0 = no growth, -100 = all killed)
Details in all cases: 10 µM unless noted
HCT-15 colon = test system: HCT-15 colon
HT29 colon = test system: HT29 colon
SNB-75 CNS = test system: SNB-75 CNS
U251 CNS = test system: U251 CNS
PC-3 prostate = test system: PC-3 prostate
SK-MEL-5 melanoma = test system: SK-MEL-5 melanoma
UACC-62 melanoma = test system: UACC-62 melanoma
LOX IMVI melanoma = test system: LOX IMVI melanoma
SK-MEL-2 melanoma = test system: SK-MEL-2 melanoma
EKVX NSCLC = test system: EKVX NSCLC
SN12C renal = test system: SN12C renal
UO-31 renal = test system: UO-31 renal
TK-10 renal = test system: TK-10 renal
ACHN renal = test system: ACHN renal
CAKI-1 renal = test system: CAKI-1 renal
A498 renal = test system: A498 renal
CCRF-CEM leukemia = test system: CCRF-CEM leukemia
MOLT-4 leukemia = test system: MOLT-4 leukemia
SK-MEL-28 melanoma = test system: SK-MEL-28 melanoma
SNB-19 CNS = test system: SNB-19 CNS

Compound | growth (HCT-15 colon) | growth (HT29 colon) [%] | growth (SNB-75 CNS) | growth (U251 CNS) | growth (PC-3 prostate) | growth (SK-MEL-5 melanoma) | growth (UACC-62 melanoma) | growth (LOX IMVI melanoma) | growth (SK-MEL-2 melanoma) | growth (EKVX NSCLC) | growth (SN12C renal) | growth (UO-31 renal) | growth (TK-10 renal) | growth (ACHN renal) | growth (CAKI-1 renal) | growth (A498 renal) | growth (CCRF-CEM leukemia) | growth (MOLT-4 leukemia) | growth (SK-MEL-28 melanoma) | growth (SNB-19 CNS)
CC1(C)CC[C@]2(C(=O)N3CCNCC3)CC[C@]3(C)C(=CC[C@@H]4[C@@]5(C)CCC(=O)C(C)(C)[C@@H]5CC[C@]43C)[C@@H]2C1 | 105% | 107 | 91.6% | 105% | 101% | 102% | 98.9% | 95.7% | 105% | 96.7% | 101% | 94.8% | 101% | 112% | 94.2% | 126% | 106% | 103% | – | –
CCN(CC)CCNc1c(C)cc(CO)c(Cl)c1C | 106% | 97 | 90.2% | 105% | 97.9% | 106% | 102% | 98.8% | – | 110% | 97.7% | 111% | 106% | 106% | 104% | 89% | 101% | 93% | 104% | –
COc1ccc(NC(=O)c2ccc(C(F)(F)F)nc2Nc2ccc(Cl)cc2C)cc1Cl | 22.4% | 26.6 | 35% | 20.3% | 10.2% | 28.2% | 15.3% | 13.4% | 31.9% | 11.3% | 24% | – | 60% | 14.5% | 19.9% | 11.5% | 11% | 8.09% (active) | – | –
OC(c1cc(-c2ccc(C(F)(F)F)cc2)nc(-c2ccc(C(F)(F)F)cc2)c1)C1CCCCN1 (stereo unspecified) | -71% (active) | – | -82.9% (active) | -85% (active) | -86.1% (active) | -78.2% (active) | -84.3% (active) | -65.8% (active) | -66.6% (active) | -65.4% (active) | -78.5% (active) | -83.6% (active) | -90.6% (active) | -73.4% (active) | -81.6% (active) | -80.5% (active) | -56.2% (active) | -57.5% (active) | -88.5% (active) | -66.2% (active)
N=C(N)c1ccc(-c2ccc(-c3cc(Cl)cc(Cl)c3)o2)nc1 | -67.1% (active) | – | -90.7% (active) | -88.3% (active) | -29.7% (active) | 34.7% | -86.2% (active) | -86.7% (active) | -71.8% (active) | – | -79.9% (active) | -76.6% (active) | -88.5% (active) | -90.6% (active) | – | 61.8% | -37.9% (active) | -55.1% (active) | -79.2% (active) | -75.6% (active)
Cc1cc(C)c([O-])c(CN(C)CCN(C)Cc2cc(C)cc(C)c2[O-])c1.O=C([O-])c1cccc(C(=O)[O-])n1.[Ti+4] | 36.4% | – | -12.1% (active) | 9.4% (active) | -0.468% (active) | 9.84% (active) | 25.8% | -58.1% (active) | – | 27.1% | 27.4% | – | -20.6% (active) | 19.4% | 24.6% | -86.2% (active) | -2.1% (active) | -5% (active) | -27.2% (active) | 26.6%
Cc1nn(-c2ccc(Cl)cc2)c(=O)n1CCN1CCOCC1 | 74.2% | – | 7.65% (active) | 42.9% | 80.8% | 80.3% | – | 81.6% | 61.1% | – | 89.6% | 66% | 64.4% | 38.7% | 72.4% | 105% | 63.2% | 90.9% | 92.9% | –
O=C(O)C1[S][Sb]([CH](C(=O)O)[CH](C(=O)O)[Sb]2[S]C(C(=O)O)C(C(=O)O)[S]2)[S]C1C(=O)O (stereo unspecified) | 87.6% | – | 83.8% | 73.1% | 83.4% | 3.78% (active) | 89.2% | 8.37% (active) | 64.7% | 98% | 90.2% | 77.4% | 124% | 96.5% | 96.3% | 101% | 52.9% | 63.7% | 61.1% | 92.9%
COc1ccc2[nH]c(O)c(/C=c3/ccc4c(c3)N=C(c3ccc(C(F)(F)F)cc3)N=4)c2c1 | 53.9% | – | 60.7% | 51.6% | 43.1% | 79.1% | 86% | 58.2% | 104% | 82.4% | 79.9% | 91.3% | 131% | 78% | 55.6% | – | 23.2% | 48% | 83.9% | 81.4%
COc1cc(C)cc2oc3oc(=O)c(-c4csc(-c5cc6ccccc6oc5=O)n4)cc3c(=O)c12 | 114% | – | 113% | 110% | 104% | 99.9% | 99.2% | 94.6% | 124% | 107% | 102% | 88.6% | 121% | 104% | 96.1% | 107% | 105% | 108% | 109% | 99.3%
CCC(=O)NC(O)C(Cl)(Cl)C(C)Cl (stereo unspecified) | 95.6% | – | 91.7% | 98.6% | 98.2% | 97.7% | 97.5% | 96.4% | 106% | – | 98.8% | 91.5% | 112% | 100% | 99.4% | – | – | 108% | 104% | 98.4%
C/C(=N\NC(=S)N1CCCCC1)c1ccccn1 | 22.1% | – | 28.8% | 3.98% (active) | 9.88% (active) | -33.2% (active) | -14.3% (active) | 13.4% | 34.3% | -4.33% (active) | 21% | -13.6% (active) | 22.4% | 17.3% | -4% (active) | -13.5% (active) | 8.62% (active) | -3.73% (active) | 37% | 22.9%
Nc1nonc1-c1nc2ccccc2n1Cc1ccc(F)cc1 | 30.4% | – | 32.4% | 52.3% | 61.7% | 56.8% | 48.8% | 49.1% | – | – | 62.4% | – | 55.9% | 68.1% | 35.9% | 42.1% | 54.2% | 30% | 61.3% | 63.8%
COc1ccc2[nH]cc(C(c3ccc(Cl)cc3)N3CCCC3)c2c1 (stereo unspecified) | 89.7% | – | 90% | 92% | 74.8% | 88.5% | – | 90.7% | – | – | 109% | 59% | 87.6% | 93.1% | 89.4% | 87% | 70.2% | 75.1% | 111% | 105%
C#CC[C@@H]1C[C@]2(C)[C@H]3CC=C4[C@H]5[C@@H](C)[C@H](C)CC[C@]5(C(=O)NCCCCCCCCN)CC[C@@]4(C)[C@]3(C)CC[C@H]2C(C)(C)[C@H]1OC(C)=O | -62.1% (active) | – | 83.2% | -90.8% (active) | -21.7% (active) | 91.9% | 105% | -52.9% (active) | 104% | 95% | 76.1% | – | 80.5% | – | -69.7% (active) | 94.5% | -34.6% (active) | -19.8% (active) | 103% | 64.8%
CC(=O)c1cccc(Nc2ncnc3ccc(NC(=O)c4ccco4)cc23)c1 | 86.8% | – | 94.3% | 98.1% | 83.7% | 70.4% | 84.1% | 92.5% | 98.1% | – | 87.4% | 64.8% | 99.6% | 87.1% | – | 82.4% | 96.5% | 77.5% | 98.7% | 93.6%
COc1ccc(-c2nsc3c2NC(=O)CC3c2cccc(F)c2)cc1 (stereo unspecified) | 23% | – | 68.5% | 45.6% | 49.4% | 32.5% | 48.5% | 50.9% | – | – | 55.7% | 70.5% | 51.6% | – | 38.5% | 28.7% | 49.5% | 41.6% | 65.4% | 82.7%
Cc1nc([C@H]2CC[C@H]3[C@@H]4CCC5=CC(=O)CC[C@]5(C)[C@H]4CC[C@]23C)cs1 | 75.2% | – | 104% | 66% | 19.6% | 24.7% | 59.4% | 56.5% | – | 42.2% | 84.1% | 76.3% | 103% | 68.6% | – | 74.4% | 40.7% | – | 93.4% | 91.3%
